Screening data deposited in PubChem BioAssay by The Scripps Research Institute Molecular Screening Center.
Sampled rows, rich in hits. Any-hit rate of the full collection: about 2.4%.
UHRF1 binding: UHRF1 methylated DNA binding inhibitors, primary screen, counter-screen for MBD2 inhibitor project, biochemical, TR-FRET, human UHRF1, single concentration. 370,000 tested, 0.75% active. UHRF1 binding to methylated oligo. inhibition, % at 4.4 µM;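 further: UHRF1 SRA domain binding a hemimethylated CpG hairpin DNA probe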
PLC-gamma1 inh: PLC-gamma1 enzyme inhibitors, primary screen, biochemical, fluorescence, purified enzyme; AID 720700, 2013; 370,000 tested, 0.84% active; inhibition, % at 12.2 µM; fluorogenic substrate; 1-phosphatidylinositol 4,5-bisphosphate phosphodiesterase gamma-1 (Homo sapiens), P19174; in the data active means inhibition above about 9.5%
PLC-beta3 inh: human PLC-beta3 inhibitors, primary screen, biochemical, fluorescence | Purified PLC-beta3, fluorogenic substrate | inhibition, % at 12.2 µM | AID 720704, 2013 | 370,000 tested, 0.18% active | 1-phosphatidylinositol 4,5-bisphosphate phosphodiesterase beta-3 (Homo sapiens), Q01970; in the data active means inhibition above about 11%
MBD2 inh: inhibitors of MBD2 binding to methylated DNA, primary screen, biochemical, TR-FRET, DNA-binding domain, human; MBD2 binding to methylated oligonucleotide; AID 686964, 2013; 370,000 tested, 0.31% active; inhibition, % at 4.4 µM; in the data active means inhibition above about 13%
LEDGF integ inh: blockers of LEDGF/p75-dependent integrase strand transfer – biochemical, TR-FRET, high throughput, primary screen. inhibition, % at 3.7 µM. TR-FRET IN-LEDGF/p75 DNA integration, Eu/Cy5. HIV-1 integrase (with human LEDGF/p75). 370,000 tested, 0.64% active;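 active means inhibition above the screen-wide mean plus 3 SD, cut at about 13% in these data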;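 further: signal is the Cy5 over europium emission ratio at 671 and 618 nm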
UHRF1 ctr MBD2: UHRF1 methylated DNA binding inhibitors, counter-screen for MBD2 inhibitor project, biochemical, TR-FRET, human UHRF1; 1,000 tested, 25% active; shares compounds with MBD2 inh; inhibition, % at 4.4 µM; UHRF1 binding to methylated oligonucleotide;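 further: UHRF1 SRA domain binding a labeled hemimethylated CpG hairpin DNA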
MBD2 DBD conf: inhibitors of MBD2 binding to methylated DNA, confirmation, biochemical, TR-FRET, DNA-binding domain, human | shares compounds with MBD2 inh | 1,000 tested, 26% active | TR-FRET MBD2-DBD binding to methylated oligonucleotide | inhibition, % at 4.4 µM; in the data active means inhibition above about 14%
Each line names hits and unclear results; the compound was inactive in the other large screens (follow-up assays come after a bar, where shown). Unless noted, no stated cut-off is given here; in the data, active means inhibition above about 21%; inactive means the rest.

CC1(C)Oc2ccc(C(=O)NCCCN3CCCC3)cc2NC1=O	none
Cc1ccc(CC(=O)Nc2cccc(C)n2)cc1	MBD2 inh 15.0 | UHRF1 ctr MBD2 inactive | MBD2 DBD conf inactive
Cc1cc(C(=O)COC(=O)c2cc(Cl)c(O)c(Cl)c2)c(C)n1C	UHRF1 binding 33.4, MBD2 inh 17.5, LEDGF integ inh 42.6 | UHRF1 ctr MBD2 inactive | MBD2 DBD conf inactive
Cc1cccc(-n2c3nc(=O)[nH]c(=O)c-3cc3cc([N+](=O)[O-])ccc32)c1	none
Cc1ccc(S(=O)(=O)N2CCCC(C(=O)Nc3c(C)n(C)n(-c4ccccc4)c3=O)C2)cc1 (stereo not drawn)	none
CCN(Cc1cn(Cc2ccc(C)cc2)nn1)S(=O)(=O)c1ccccc1Br	none
Cc1cc2[nH]c3c(c[n+](C)c4ccccc34)c2cc1C	UHRF1 binding 50.6, MBD2 inh 83.0 | UHRF1 ctr MBD2 60.1 | MBD2 DBD conf 88.3
CCOC(=O)c1ccc(NC(=O)Cn2nc(C)c3ccccc3c2=O)cc1	none
COC1=C[C@H](C(=O)NCCNC(C)=O)[C@@]2(C)Cc3ccccc3[C@H]2CC1=O	none
Cc1cc(C)n(C(=O)/C(C#N)=C/N(C)C)n1	MBD2 inh 38.7 | UHRF1 ctr MBD2 inactive | MBD2 DBD conf inactive
CC12CCC(C(N)=O)(c3nc4ccccc4nc31)C2(C)C (stereo not drawn)	MBD2 inh 13.4 | UHRF1 ctr MBD2 inactive | MBD2 DBD conf inactive
O=C(C1COc2ccccc2O1)N1CCOCC1 (stereo not drawn)	MBD2 inh 13.5 | UHRF1 ctr MBD2 inactive | MBD2 DBD conf inactive
O=C(/C=C/c1ccc2ccccc2c1)c1ccoc1	MBD2 inh 20.4 | UHRF1 ctr MBD2 inactive | MBD2 DBD conf inactive
COc1cccc2c1C(=O)c1c(O)c3c(c(O)c1C2=O)CC(O)(C(=O)CO)CC3OC1CC(N(C)C)C(O)C(C)O1 (stereo not drawn)	UHRF1 binding 96.7, MBD2 inh 112.7 | UHRF1 ctr MBD2 99.2 | MBD2 DBD conf 111.4
COc1ccc(NC(=O)COC(=O)CC23CC4CC(CC(C4)C2)C3)c([N+](=O)[O-])c1	MBD2 inh 46.0 | UHRF1 ctr MBD2 inactive | MBD2 DBD conf inactive
CC(=O)OC[C@@H]1CN(Cc2ccccc2)C[C@H](n2ccc3c(N)ncnc32)O1	MBD2 inh 35.8 | UHRF1 ctr MBD2 inactive | MBD2 DBD conf inactive
COC(CNC(=O)c1cn(C)c2ccc(S(=O)(=O)N(C)C3CCCCC3)cc2c1=O)OC	MBD2 inh 25.8 | UHRF1 ctr MBD2 inactive | MBD2 DBD conf inactive
COc1ccc2c(c1)c(/C=N/Nc1ccc(C(=O)O)cc1)c(C)n2C	MBD2 inh 14.6 | UHRF1 ctr MBD2 inactive | MBD2 DBD conf inactive
O=C(Nc1ccccc1)OCCN1CCCC12CCC(c1ccccc1)CC2 (stereo not drawn)	none
CN(C)[C@H]1CCN(c2ccc3c(c2)O[C@@H]2CCN(C2)S3(=O)=O)C1	MBD2 inh 17.6 | UHRF1 ctr MBD2 inactive | MBD2 DBD conf inactive
O=C(/C=C/c1cccc(Br)c1)N1CCN(c2ccccn2)CC1	UHRF1 binding 35.4, MBD2 inh 14.0 | UHRF1 ctr MBD2 inactive | MBD2 DBD conf inactive
CC(C)(C)OC(=O)N/N=C/c1cccc([N+](=O)[O-])c1	none
O=C(Cn1nnc(-c2ccc(N3CCOCC3)cc2)n1)c1ccc(F)cc1	none
COC(=O)C[C@H]1C[C@H]2c3cc(NS(=O)(=O)c4ccc(OC)cc4)ccc3O[C@H]2[C@H](CO)O1	MBD2 inh 20.6 | UHRF1 ctr MBD2 inactive | MBD2 DBD conf inactive
CCOC(=O)CC[C@H]1CC[C@]2(CCCN(C(=O)c3ccccc3)C2)O1	none
COc1cccc(OC)c1C(=O)Nc1ccc(S(=O)(=O)Nc2ncccn2)cc1	none
CCCCCCCCN1CN2Cc3ccc(C)cc3C2CS1(=O)=O (stereo not drawn)	none
O=C(COC(=O)c1cc(S(=O)(=O)N2CCCCC2)ccc1Cl)NC1CCCCC1	none
C=CCn1c(COc2ccc(C)cc2)nnc1SCC(=O)Nc1ccc(Oc2ccccc2)cc1	none
CC(C)Oc1ccc(C(CCNCc2ccc(O)cc2)c2ccccc2)cc1 (stereo not drawn)	MBD2 inh 65.2 | UHRF1 ctr MBD2 inactive | MBD2 DBD conf inactive
COc1ccc(/C=C2/C(=O)N(c3ccccc3)N=C2C)cc1Br	MBD2 inh 15.2 | UHRF1 ctr MBD2 inactive | MBD2 DBD conf inactive
COc1ccc(S(=O)(=O)N2CCN(C(=O)C3COc4ccccc4O3)CC2)cc1 (stereo not drawn)	UHRF1 binding 29.3, MBD2 inh 25.7 | UHRF1 ctr MBD2 74.7 | MBD2 DBD conf 70.2
Cc1ccc(-c2csc(C(C)(O)c3cccc(F)c3)n2)cc1C (stereo not drawn)	none
CCn1cnc2cc(NC(=O)COc3ccc(C)cc3)ccc21	MBD2 inh 14.7 | UHRF1 ctr MBD2 inactive | MBD2 DBD conf inactive
O=C(NCCc1c[nH]c2ccccc12)c1ccc(Br)o1	UHRF1 binding 20.9, MBD2 inh 16.2 | UHRF1 ctr MBD2 inactive | MBD2 DBD conf inactive
Cc1ccc(C(=O)N/C(=C\c2ccccc2)C(=O)NCc2ccncc2)cc1	none
CC1CCCC(NC(=O)COC(=O)c2sc3ccccc3c2Cl)C1C (stereo not drawn)	none
CCCc1nnc(NC(=O)CCC(=O)N2CCN(c3ccccn3)CC2)s1	MBD2 inh 14.2 | UHRF1 ctr MBD2 inactive | MBD2 DBD conf inactive
O=C(O)CC(NC(=O)COc1ccc(Cl)cc1Cl)C(=O)O (stereo not drawn)	MBD2 inh 26.1 | UHRF1 ctr MBD2 inactive | MBD2 DBD conf inactive
Cc1ccc(CC(=O)Nc2nc3c(s2)CCCC3)cc1	MBD2 inh 13.1 | UHRF1 ctr MBD2 inactive | MBD2 DBD conf inactive
CCN(CC)C(=O)c1ccc2sc([C@H]3C[C@H](O)[C@@H](CO)O3)nc2c1	MBD2 inh 21.1 | UHRF1 ctr MBD2 inactive | MBD2 DBD conf inactive
CC(=O)C1(C(=O)Nc2cc(C)cc(C)c2)CC(c2ccccn2)=NO1 (stereo not drawn)	none
CCN(Cc1ccccc1)S(=O)(=O)c1c(C)[nH]c(C)c1C(=O)N1CCCCC1	MBD2 inh 14.2 | UHRF1 ctr MBD2 inactive | MBD2 DBD conf inactive
COC(=O)C1C(c2ccccc2)C=CC(c2ccccc2)C1C(=O)O (stereo not drawn)	MBD2 inh 43.8 | UHRF1 ctr MBD2 inactive | MBD2 DBD conf inactive
